Laboratory results taken from the supplement of paper PMC6555819.

Key:
Experiment in all cases: PBM binding z-score (relative to random genomic background probes); higher = stronger binding; sequences stand for … in GC…GCGATTGACAGCGTAGAATGAAGG
[1] = test system: PPARg:RXRa DBDmut IVT, anti-RXR (DBD mutation: RXRa K156A/R161A, NR concentration 270 nM, RXRa partner concentration 90 nM)
In short: (§1)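 On custom Agilent 4×180K arrays, double-stranded probes with 34-nt variable regions carried direct-repeat seeds, single-nucleotide variants, half-site ablations or random human genomic background. Ligand-free nuclear receptor dimers were applied for 1 h, and binding was read with antibodies against each partner (one per run). Binding z-scores come from regression-normalized fluorescence, with the random background probes as reference.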

[2] = test system: PPARg:RXRa IVT, anti-PPARg (NR concentration 270 nM, RXRa partner concentration 90 nM)
In short: as §1

[3] = test system: PPARg DBDmut:RXRa IVT, anti-PPARg (DBD mutation: PPARg1 K132A/R137A, NR concentration 270 nM, RXRa partner concentration 90 nM)
In short: as §1

[4] = test system: PPARg DBDmut IVT, anti-PPARg (DBD mutation: PPARg1 K132A/R137A, NR concentration 270 nM)
In short: as §1

[5] = test system: PPARg homodimer (NR concentration 180 nM)
In short: as §1

[6] = test system: PXR:RXRa (NR concentration 270 nM, RXRa partner concentration 90 nM)
In short: as §1

[7] = test system: PXR homodimer (NR concentration 270 nM)
In short: as §1

[8] = test system: RARa:RXR (NR concentration 270 nM, RXRa partner concentration 90 nM)
In short: as §1

[9] = test system: RARa homodimer (NR concentration 270 nM)
In short: as §1

[10] = test system: RARb:RXRa (NR concentration 270 nM, RXRa partner concentration 90 nM)
In short: as §1

[11] = test system: RARb homodimer (NR concentration 270 nM)
In short: as §1

[12] = test system: RARg:RXRa (NR concentration 270 nM, RXRa partner concentration 90 nM)
In short: as §1

[13] = test system: RARg homodimer (NR concentration 270 nM)
In short: as §1

[14] = test system: RXRa DBDmut IVT, anti-RXR (DBD mutation: RXRa K156A/R161A, NR concentration 90 nM)
In short: as §1

[15] = test system: RXRa homodimer (NR concentration 180 nM)
In short: as §1

[16] = test system: THRa:RXRa (NR concentration 90 nM, RXRa partner concentration 90 nM)
In short: as §1

[17] = test system: THRa homodimer (NR concentration 90 nM)
In short: as §1

[18] = test system: VDR homodimer (NR concentration 270 nM)
In short: as §1

Row | Sequence | PBM binding z-score [1] | PBM binding z-score [2] | PBM binding z-score [3] | PBM binding z-score [4] | PBM binding z-score [5] | PBM binding z-score [6] | PBM binding z-score [7] | PBM binding z-score [8] | PBM binding z-score [9] | PBM binding z-score [10] | PBM binding z-score [11] | PBM binding z-score [12] | PBM binding z-score [13] | PBM binding z-score [14] | PBM binding z-score [15] | PBM binding z-score [16] | PBM binding z-score [17] | PBM binding z-score [18]
1 | TCATATAGGTAAATTCTAGGTGAAAGTCCGATCT | 3.83 | 4.08 | 1.26 | 1.32 | 1.09 | 0.778 | 0.524 | 1.22 | 1.61 | 0.593 | 0.708 | 0.737 | 0.439 | 1.81 | 0.907 | 2.11 | 1.11 | 0.726
2 | TAGCCTAGGTCAGATCGGGCCAGTATACGCTATA | 0.415 | 1.78 | 0.225 | -0.375 | 0.0641 | 1.01 | -0.518 | 1.42 | -0.937 | 3.02 | 2.17 | 2.61 | 3.1 | -0.634 | 1.44 | 4.09 | 0.0638 | -0.176
3 | GCTAGTTGGTCTGTAAAAGGTCACACACCGGTCG | 0.547 | 2.28 | 0.389 | -0.363 | 4.38 | 4.79 | 1.16 | 5.54 | 1.67 | 3.87 | 5.02 | 5.01 | 4.62 | 0.681 | 5.65 | 3.52 | 1.78 | 1.81
4 | CTCGAAAGGTCGGTTGAGGCGAGTATACGGATAA | -0.316 | 0.197 | 0.246 | -0.285 | 0.331 | 1.17 | -0.214 | 2 | -0.443 | 2.66 | 1.33 | 2.36 | 2.23 | 0.644 | 1.72 | 4.02 | -0.501 | -0.121
5 | TCGCCTAGGTCATGCGGGCCAGTATAGTGTCGGC | 2.3 | 2.74 | -0.0945 | -0.593 | 0.827 | 1.45 | -0.348 | 2.59 | -0.685 | 3.87 | 3.2 | 3.96 | 4.3 | 1.28 | 2.9 | 3.29 | 1.43 | 0.82
6 | CGTCCAAGGTCATAGGAGGTCAGTGATGACAGAT | 3.37 | 4.38 | 0.469 | 0.243 | 3.94 | 6.6 | 3.48 | 5.69 | 2.24 | 5.32 | 5.33 | 6.66 | 6.93 | 3.97 | 6.5 | 5.4 | 3.25 | 4.59
7 | ATCGAAAGGTCGACGTGGTGAGTATACACCGTTT | 0.406 | 1.46 | 0.651 | 0.527 | 1.02 | 2.18 | 0.102 | 3.07 | 0.487 | 3.66 | 2.74 | 4.04 | 4.24 | 1.23 | 4.03 | 1.89 | -0.255 | 0.481
8 | ACTATTAGTTGACTTAGGGCTACCGATACGACGC | -0.203 | 0.114 | 1.14 | 0.816 | 0.416 | -0.151 | -0.109 | 0.146 | 0.74 | 0.27 | -0.0045 | 0.457 | 0.61 | 0.644 | 0.257 | 1.21 | 0.349 | 0.385
9 | ATCTCTAGGTAACATGTTCAGTGAAAGAGAGGAC | 3.39 | 2.6 | 1.47 | 1.39 | -0.116 | 0.0539 | -0.0105 | 0.322 | -0.388 | 0.433 | 0.187 | 0.668 | 0.705 | 0.0522 | 0.565 | 1.04 | 0.541 | -0.0529
10 | ATCTCTAGGTAAGACTCAGTTCGGTGAAGAACGC | 2.26 | 1.24 | 0.576 | 0.0505 | 0.778 | 0.179 | 0.754 | 0.0942 | 0.985 | 0.104 | 0.505 | 0.0648 | 0.192 | 0.349 | -0.00788 | 0.483 | 0.697 | 0.648
11 | AGAATGACGTTAAGATCAGGGAAACAGAATACAT | -0.994 | -0.522 | -0.562 | 0.191 | -0.654 | -0.527 | 0.305 | -0.498 | 0.719 | -0.268 | -0.348 | 0.0241 | 0.396 | -0.43 | 0.183 | -0.0731 | -0.547 | -0.184
12 | CCTGCTAGGTCATGGTCATCTAATCTACAGTATG | 4.28 | 3.88 | 0.258 | 0.159 | 1.51 | 1.53 | -0.321 | 2.23 | 0.16 | 3.76 | 3.47 | 4 | 4.75 | 1.78 | 2.78 | 3.08 | 1.52 | 0.674
13 | CCTTACGGGTCAAGGCTATAGCACGGGTGGTACG | 1.68 | 3.1 | -0.373 | -0.381 | 1.08 | 2.58 | -0.208 | 3.68 | 0.855 | 3.98 | 2.91 | 4.66 | 4.36 | 0.343 | 5.14 | 2.39 | -0.0277 | 0.575
14 | ACAGACAGGTGATGAAGGTTACTCAGGCTATCAT | 0.431 | 0.604 | 0.785 | -0.154 | 0.281 | 0.38 | 0.162 | 0.715 | 0.502 | 0.957 | 1.16 | 0.777 | 0.687 | 0.104 | 0.748 | 0.904 | 0.139 | 0.291
